{
  "source": "PubChem BioAssay (EPA / NIEHS)",
  "note": "Active and inactive are the calls of the source. Rule for the calls: active = hit-call score of the fitted dose curve at least 0.9, where 1 is the maximum; inactive = score below 0.9.",
  "data": [
    {"read-out": "Caspase-3 (Homo sapiens) (UniProt P42574)", "assay": "LTEA_HepaRG_CASP3: Life Technologies and Expression Analysis (LTEA) Assay for cysteine-aspartic acid protease (CASP3) using HepaRG (AID 2283477)", "settings": "mRNA level, 48 h; actives raise or lower the signal", "protocol": "LTEA_HepaRG is a cell based, multiplexed-readout assay that uses HepaRG, a human liver cell line, with measurements taken at 48 hours after chemical dosing on a 96-well plate.LTEA_HepaRG_CASP3 is one of 102 assay component(s) measured in the LTEA HepaRG cell culture assay. It is a marker of Cell proliferation, survival, death.Data from the assay component LTEA_HepaRG_CASP3 was analyzed into 1 endpoint. This assay endpoint, LTEA_HepaRG_CASP3, was analyzed with bidirectional fitting relative to DMSO as the negative control and baseline of activity. Using a type of inducible reporter, measures of mRNA induction for gain or loss-of-signal activity can be used to understand regulation of transcription factor activity. To generalize the intended target to other relatable targets, this assay endpoint is annotated to the protease intended target family, where the subfamily is cysteine protease.\nA total of 1060 chemcials from the ToxCast library were tested in eight-point concentration-response experiments. Cell culture and cytotoxicity assays were conducted at Thermo Fisher Scientific's Custom Services facility (Madison, WI). A single lot of human HepaRG cells (Thermo Fisher Scientific, Frederick, MD) was used for the cell culture experiments. 96-well format collagen type I coated plates of human HepaRG cells were prepared using established methods. Briefly, cryopreserved HepaRG cells were thawed, plated at a density of approximately 100,000 cells/well in HepaRG Thaw, Plate, and General Purpose media (HPRG770, Thermo Fisher Scientific), and incubated for 48 hours. 0.5% DMSO was selected as vehicle control to balance the requisite need of DMSO in HepaRG cultures to maintain differentiation (for example, baseline metabolism, proportions of hepatocytes vs. cholangiocytes), while enabling further hepatic receptor pathway activation (for example, PXR and CAR) in response to chemical exposure. 48 hours after plating, the culture medium was replaced with HepaRG Serum-Free Incudtion Media. Cells were exposed to each test chemical in duplicate and maintained in CO2 incubators for another 48 hours. Chemical plates were thawed to room temperature and 200x concentrations of treatment groups were prepared. 8-point conentration-reponse curves were made with the highest exposure at 100 uM, followed by half-log dilutions, all in 0.5% DMSO. Each test plate contained variouse controls, induction positive controls (1mM phenobarbital), cytotoxicity positive controls ([…] aflatoxin B1), vehicle controls (0.5% DMSO), and total lysis controls (0.5% DMSO). Cell morphology images were taken using an Essen IncuCyte FLR automated microscope, with six 96-well plates imaged in about 24 minutes. Images were captured and exported and JPEG files. Spent culture media was transfered to black-well plates for the LDH assay, and remaining media was sorted at -80 C for later use. Cells were treated with RLT buffer and frozen until shipped for gene expression analysis. Total RNA was isolated from the cell suspension in 75 uL of Buffer RLT (Qiagen, Germantown, MD 20874) by Quintiles/Expression Analysis (Durham, NC) using a custom isolation procedure. Total RNA from each plate well was transferred to a preamplification plate. Fluidigm's 96.96 Dynamic ArrayTM (Fluidigm, Amsterdam, the Netherlands) technology was used for gene expression analyses by quantitative reverse transcription polymerase chain reaction (qRT-PCR, performed by Quintiles/Expression Analysis, Durham, NC)89. Standard TaqManTM Assays (Applied Biosystems/ThermoFisher Scientific, Foster City, CA) were used to assess the expression of 93 genes selected based on their selectivity and sensitivity to important hepatic receptors known to be modulated by environmental chemicals; importance in human hepatocyte functionality; and hepatotoxicity. […]", "values": [
      {"smiles": "CCN1CCC2(CC1)COc1cc3c(cc12)N(C(=O)c1ccc(-c2ccc(-c4nnc(C)o4)cc2C)cc1)CC3", "outcome": "inactive"},
      {"smiles": "ClCC(Cl)CCl", "outcome": "inactive"},
      {"smiles": "CCOP(=S)(OCC)Oc1nc(Cl)c(Cl)cc1Cl", "outcome": "inactive"},
      {"smiles": "C[C@]12CCC(=O)C[C@@H]1CC[C@@H]1[C@@H]2CC[C@]2(C)[C@@H](O)CC[C@@H]12", "outcome": "inactive"},
      {"smiles": "O=c1[nH]c(=O)[nH]c(=O)[nH]1", "outcome": "inactive"},
      {"smiles": "CCOP(=S)(OCC)SCSP(=S)(OCC)OCC", "AC50": "0.095 µM (active)"},
      {"smiles": "Cc1ccccc1N", "outcome": "inactive"},
      {"smiles": "CN(C)N=O", "outcome": "inactive"},
      {"smiles": "CC(C)(OO)c1ccccc1", "outcome": "inactive"},
      {"smiles": "CC(=O)[O][Hg][c]1ccccc1", "AC50": "23.1 µM (active)"},
      {"smiles": "NC(=O)O", "outcome": "inactive"},
      {"smiles": "C[C@@H]1C[C@@H]([C@H](O)CC2CC(=O)NC(=O)C2)C(=O)[C@@H](C)C1", "AC50": "12.3 µM (active)"},
      {"smiles": "Cn1sc(Cl)cc1=O", "outcome": "inactive"},
      {"smiles": "CC(C)(C)c1cc(O)ccc1O", "outcome": "inactive"},
      {"smiles": "COc1cc(-c2ccc(N)c(OC)c2)ccc1N", "outcome": "inactive"},
      {"smiles": "C=C(C)C(=O)[O][Sn]([CH2]CCC)([CH2]CCC)[CH2]CCC", "AC50": "5 µM (active)"},
      {"smiles": "CC(C)(c1ccccc1)c1ccc(O)c(C(C)(C)c2ccccc2)c1", "outcome": "inactive"},
      {"smiles": "O=C(O)C(Cl)(Cl)Cl", "outcome": "inactive"},
      {"smiles": "CCC(=O)C(CC(C)N(C)C)(c1ccccc1)c1ccccc1", "note": "(stereo not given)", "outcome": "inactive"},
      {"smiles": "Oc1cccc2cccnc12", "outcome": "inactive"},
      {"smiles": "O=[N+]([O-])c1ccc(O)c([N+](=O)[O-])c1", "AC50": "7 µM (active)"},
      {"smiles": "CCCCCCCCc1ccc(O)cc1", "outcome": "inactive"},
      {"smiles": "CC(C)(C)CC(C)(C)c1ccc(O)cc1", "outcome": "inactive"},
      {"smiles": "O=C(O)C(F)(F)C(F)(F)C(F)(F)C(F)(F)C(F)(F)C(F)(F)F", "outcome": "inactive"},
      {"smiles": "O=C1C2(Cl)C3(Cl)C4(Cl)C(Cl)(Cl)C5(Cl)C3(Cl)C1(Cl)C5(Cl)C24Cl", "note": "(stereo not given)", "AC50": "92.3 µM (active)"},
      {"smiles": "ClC1(Cl)C2(Cl)C3(Cl)C4(Cl)C(Cl)(Cl)C5(Cl)C3(Cl)C1(Cl)C5(Cl)C24Cl", "note": "(stereo not given)", "outcome": "inactive"},
      {"smiles": "CCC(C)(C)c1ccc(O)c(C(C)(C)CC)c1", "outcome": "inactive"},
      {"smiles": "O=C(Nc1ccc2[nH]ccc2c1)c1cc2cc(F)ccc2n1Cc1cccc(F)c1", "outcome": "inactive"},
      {"smiles": "O=C(O)C(F)(F)C(F)(F)C(F)(F)C(F)(F)C(F)(F)C(F)(F)C(F)(F)C(F)(F)C(F)(F)C(F)(F)F", "outcome": "inactive"},
      {"smiles": "C=CC(=O)OCCCCCC(C)C", "outcome": "inactive"}
    ]}
  ]
}
